About 83,000 compounds went through this panel and 20% of them were active in at least one assay; those are over-represented in the sample as a whole.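 Negative percent growth values reflect cell death: -40 means 40% of the cells present at the start died, and -100 means all died.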 A number with no mark means an inactive call. Calls of active or inactive are those of the source. The calls were made as follows: active = growth percent below 10; inactive = the rest.

Test systems include NCI-H23 lung; NCI-H226 lung; NCI-H322M lung; HOP-62 NSCLC; NCI-H460 lung; HOP-92 NSCLC; NCI-H522 lung; A549/ATCC NSCLC; 786-0 renal; COLO 205 colon; DU-145 prostate; K-562 leukemia; MALME-3M melanoma; MDA-MB-231 breast; RXF 393 renal; SF-268 CNS; SF-295 CNS; SF-539 CNS; UACC-257 melanoma; M14 melanoma.
What all share (test): NCI-60 one-dose screen, 48 h (100 = growth as untreated, 0 = no growth, -100 = all killed)
Holding throughout (settings): 10 µM unless noted

Turning to `COc1c(CNC(=O)CCl)cc2[nH]c(C)cc2c1CNC(=O)CCl`, the growth with NCI-H23 lung was 57.2%; in the assay on NCI-H226 lung, 69.4%; with NCI-H322M lung, 67.4%; with HOP-62 NSCLC it was 70.4%; in the assay with NCI-H460 lung it was 31.5%; in the assay with HOP-92 NSCLC, 107%. Moreover, the growth in the assay on NCI-H522 lung was -2.03% (active); in the assay with A549/ATCC NSCLC, 56.4%; in the assay on 786-0 renal, 68%; in the assay on COLO 205 colon it was 54.8%; with DU-145 prostate, 65.8%; with K-562 leukemia, 63.5%. For the same molecule, the growth with MALME-3M melanoma was 82%; in the assay with MDA-MB-231 breast, 87.7%; in the assay with RXF 393 renal it was 60.8%; with SF-268 CNS it was 59.4%; in the assay with SF-295 CNS it was 64.7%; with SF-539 CNS, 72.3%. For the same molecule, the results for the growth in the assay with UACC-257 melanoma and in the assay with M14 melanoma were 51.9% and 47.3%, respectively.

Regarding `CCCCCCCCNC(=O)C(C)C`, the growth is 94.6% in the assay on NCI-H23 lung; 96.4% in the assay with NCI-H226 lung; 107% in the assay with NCI-H322M lung; 104% with HOP-62 NSCLC; 98.3% in the assay with NCI-H460 lung; 90% in the assay with HOP-92 NSCLC. In addition, the growth with NCI-H522 lung is 92.5%; with A549/ATCC NSCLC, 102%; in the assay on 786-0 renal, 107%; in the assay on COLO 205 colon, 108%; in the assay with DU-145 prostate, 105%; in the assay on K-562 leukemia, 108%. The growth in the assay on MALME-3M melanoma is 106%; in the assay on MDA-MB-231 breast it was 109%; in the assay on RXF 393 renal it was 93%; in the assay with SF-268 CNS it was 104%; in the assay on SF-295 CNS, 100%; in the assay on SF-539 CNS, 96.9%. Further, the values for the growth in the assay on UACC-257 melanoma and with M14 melanoma were 108% and 95.5%, respectively.

For `CCOC(=O)C1(N)CCCCC1`, the growth in the assay on NCI-H23 lung is 96.8%; with NCI-H226 lung, 98.6%; in the assay with NCI-H322M lung it was 107%; in the assay on HOP-62 NSCLC it was 102%; with NCI-H460 lung it was 112%; with HOP-92 NSCLC it was 102%. Besides, the growth in the assay on NCI-H522 lung was 96.8%; in the assay with A549/ATCC NSCLC, 100%; in the assay on 786-0 renal, 101%; with COLO 205 colon it was 110%; in the assay on DU-145 prostate, 112%; in the assay with K-562 leukemia it was 116%. Further, the growth in the assay with MALME-3M melanoma is 100%; in the assay on MDA-MB-231 breast, 102%; in the assay with RXF 393 renal it was 121%; with SF-268 CNS it was 102%; in the assay on SF-295 CNS, 95.4%; in the assay with SF-539 CNS it was 96.9%. Also, the growth in the assay with UACC-257 melanoma was 107%; in the assay with M14 melanoma it was 93.8%.

With `CCOC(=O)C(CCC#N)(CCC#N)C(=O)OCC`, the growth in the assay on NCI-H23 lung was 96.6%; with NCI-H226 lung, 98.4%; in the assay on NCI-H322M lung it was 113%; with HOP-62 NSCLC, 102%; in the assay with NCI-H460 lung, 103%; in the assay with HOP-92 NSCLC, 84%. Also, the growth in the assay with NCI-H522 lung is 117%; in the assay with A549/ATCC NSCLC, 102%; in the assay with 786-0 renal it was 98.4%; with COLO 205 colon it was 102%; in the assay on DU-145 prostate, 110%; in the assay with K-562 leukemia it was 115%. The growth with MALME-3M melanoma is 113%; in the assay with MDA-MB-231 breast, 105%; in the assay with RXF 393 renal it was 104%; in the assay with SF-268 CNS, 99.2%; in the assay on SF-295 CNS it was 96.4%; with SF-539 CNS, 103%. Besides, the growth with UACC-257 melanoma is 103%; in the assay on M14 melanoma, 89.2%.

`CCOc1ccccc1NC(=O)CCl`: the growth in the assay with NCI-H23 lung is 71.4%; with NCI-H226 lung, 86.3%; in the assay with NCI-H322M lung, 107%; with HOP-62 NSCLC, 99.8%; with NCI-H460 lung, 97.3%; with HOP-92 NSCLC it was 103%. The growth was 56.1% in the assay on NCI-H522 lung; 100% in the assay with A549/ATCC NSCLC; 108% in the assay with 786-0 renal; 104% in the assay on COLO 205 colon; 105% in the assay on DU-145 prostate; 86.8% in the assay with K-562 leukemia. For the same molecule, the growth with MALME-3M melanoma is 92.2%; in the assay with MDA-MB-231 breast, 83.8%; with RXF 393 renal, 93.9%; in the assay on SF-268 CNS it was 91.7%; with SF-295 CNS, 87.4%; with SF-539 CNS it was 114%. The growth is 102% in the assay on UACC-257 melanoma and 79.1% in the assay with M14 melanoma.

Take `CC(=O)N(C(C)=O)c1ccc(C)cc1`: the growth in the assay with NCI-H23 lung is 98.1%; in the assay on NCI-H226 lung it was 96.2%; in the assay with NCI-H322M lung, 102%; in the assay with HOP-62 NSCLC, 105%; in the assay on NCI-H460 lung, 107%; with HOP-92 NSCLC it was 99.5%. The growth in the assay with NCI-H522 lung is 113%; with A549/ATCC NSCLC, 104%; in the assay on 786-0 renal it was 92.7%; with COLO 205 colon, 119%; in the assay with DU-145 prostate, 107%; in the assay with K-562 leukemia, 99.1%. For the same molecule, the growth is 97.2% with MALME-3M melanoma; 102% in the assay on MDA-MB-231 breast; 104% with RXF 393 renal; 96.9% in the assay with SF-268 CNS; 93.5% with SF-295 CNS; 98% with SF-539 CNS. Further, the growth was 110% in the assay with UACC-257 melanoma and 114% with M14 melanoma.

As to `CC(=O)/C(C)=N\OC(=O)Nc1ccccc1`, the growth is 93.8% with NCI-H23 lung; 104% in the assay with NCI-H226 lung; 101% in the assay with NCI-H322M lung; 94.8% in the assay on HOP-62 NSCLC; 107% in the assay with NCI-H460 lung; 92.9% with HOP-92 NSCLC. Further, the growth is 98.3% in the assay on NCI-H522 lung; 103% with A549/ATCC NSCLC; 100% in the assay on 786-0 renal; 96.4% in the assay with COLO 205 colon; 104% in the assay on DU-145 prostate; 98.4% with K-562 leukemia. In addition, the growth in the assay on MALME-3M melanoma was 104%; in the assay on MDA-MB-231 breast it was 99.3%; in the assay with RXF 393 renal, 125%; with SF-268 CNS it was 101%; in the assay with SF-295 CNS it was 101%; with SF-539 CNS, 95.3%. The growth with UACC-257 melanoma was 98.7%; in the assay on M14 melanoma it was 101%.

As for `CC(c1ccccc1)N(C)C` (stereo not given), the growth in the assay on NCI-H23 lung is 110%; in the assay with NCI-H226 lung, 95.3%; in the assay with NCI-H322M lung, 92.3%; in the assay on HOP-62 NSCLC, 87.9%; in the assay with NCI-H460 lung it was 107%; in the assay on HOP-92 NSCLC, 111%. For the same molecule, the growth with NCI-H522 lung was 98%; with A549/ATCC NSCLC, 106%; in the assay on 786-0 renal, 104%; with COLO 205 colon, 103%; in the assay with DU-145 prostate it was 119%; with K-562 leukemia, 28%. The growth with MALME-3M melanoma is 141%; with MDA-MB-231 breast, 99.1%; in the assay on RXF 393 renal it was 124%; in the assay on SF-268 CNS it was 108%; in the assay on SF-295 CNS it was 131%; with SF-539 CNS, 103%. Besides, the growth with UACC-257 melanoma is 116%; with M14 melanoma it was 92.1%.

(Values after PubChem BioAssay (NCI).)
